High-throughput results from PubChem.
Six1-Eya2 inh – blocks human Six1 binding to Eya2. Q15475+O00167. AlphaScreen GST-Six1/His-Eya2 binding, biochemical; active compounds read low. activity change, % (concentration not given with the values). 360,000 compounds, 0.56% hits. AID 651725; in the data active means activity change below about -65%; inconclusive means mostly about -30% to -63%
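AlphaScreen with GST-Six1 and His-Eya2 (5X mix: 250 nM and 500 nM), glutathione donor and nickel acceptor beads; buffer 50 mM Tris pH 8.0, 300 mM NaCl, 1 mM TCEP; 1 h at 37 C in the dark.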
TDP1 inh – blocks human tyrosyl-DNA phosphodiesterase 1; 350,000 compounds, 0.28% hits; Q9NUW8; AID 485290; recombinant TDP1, AlphaScreen DNA substrate cleavage; Potency, µM (doses to about 130 µM), without a hit: at the highest dose activity change, negative = inhibition, actives largely listed as inhibitors; further: potency means the concentration at half of the fitted maximal effect; nearly all actives have a fitted effect of over 40% in size
Target sequence (Q9NUW8 whole entry, looked up): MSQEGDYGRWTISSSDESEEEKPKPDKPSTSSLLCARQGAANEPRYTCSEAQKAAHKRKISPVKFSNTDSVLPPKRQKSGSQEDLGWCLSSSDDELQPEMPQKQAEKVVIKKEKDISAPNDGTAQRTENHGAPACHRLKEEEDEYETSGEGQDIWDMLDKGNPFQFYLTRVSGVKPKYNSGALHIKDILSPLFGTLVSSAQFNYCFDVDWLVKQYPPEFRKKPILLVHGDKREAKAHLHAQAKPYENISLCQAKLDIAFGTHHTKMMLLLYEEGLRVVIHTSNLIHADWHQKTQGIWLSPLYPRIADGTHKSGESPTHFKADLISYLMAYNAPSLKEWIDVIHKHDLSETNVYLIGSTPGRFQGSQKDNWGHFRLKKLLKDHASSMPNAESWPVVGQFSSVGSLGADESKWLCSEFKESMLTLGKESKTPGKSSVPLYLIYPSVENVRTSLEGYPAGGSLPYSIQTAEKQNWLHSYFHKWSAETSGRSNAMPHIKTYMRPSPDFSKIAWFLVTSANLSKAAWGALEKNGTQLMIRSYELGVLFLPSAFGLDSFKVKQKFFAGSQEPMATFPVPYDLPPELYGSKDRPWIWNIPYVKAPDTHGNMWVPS
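Compounds were preincubated with Tdp1 (1 nM final) for 15 min at room temperature before substrate (15 nM final) started a 5 min reaction; beads (10 ug/ml final) were then added for 10 min before AlphaScreen detection.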
TDP1 cell CPT – growth inhibition of DT40 Tdp1-/-;hTDP1 cells with camptothecin (screen for TDP1 inhibitors); AID 686979; Potency, µM (series often up to 46.2 µM), inactives show at the highest dose activity change, negative = growth inhibition, actives largely listed as inhibitors; 420,000 compounds, 12% hits; chicken DT40 Tdp1-/-;hTDP1 cells + 20 nM CPT, ATP luminescence, 48 h; further: potency means the concentration at half of the fitted maximal effect; nearly all actives have a fitted effect of over 55% in size
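Chicken DT40 Tdp1-/- cells stably complemented with human TDP1 were seeded at 400 cells/well in medium containing 20 nM camptothecin, exposed to pin-transferred compounds, and grown at 37 °C for at least 48 hr. Viability was read as ATP luminescence.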
CtBP-E1A blk – CtBP/E1A binding inhibition; 340,000 compounds, 0.49% hits; AlphaScreen GST-E1A/His-CtBP binding, 1536-well; active compounds read low; AID 651724; activity change, % (concentration not given with the values); in the data active means activity change below about -65%; inconclusive means mostly about -30% to -63%
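AlphaScreen with 125 nM GST-E1A and 125 nM His-CtBP (5X stocks) in Tris pH 8.0, 300 mM NaCl, BSA, Tween 20, TCEP. Compounds preincubated 2 h at 37 deg C, then glutathione donor/nickel acceptor beads added for 1 h at 37 deg C in dark.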
IL-1B inflam inh – inflammasome signaling inhibition, IL-1 beta readout; 360,000 compounds, 4.7% hits; activity change, % at 57.5 µM; THP-1 LPS/ATP IL-1B secretion, AlphaLISA, 16 h; active compounds read low; in the data active means activity change below about -50%; inconclusive means mostly about -30% to -49%
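THP-1 cells pretreated 1 hr with compounds (up to 57.5 uM final), then stimulated with LPS (250 ng/mL final) plus ATP (1.25 mM final); secreted IL-1B measured by AlphaLISA after 16 hr, decreased signal indicating inhibition.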
TDP1 cell noCPT – qHTS for Inhibitors of human tyrosyl-DNA phosphodiesterase 1 (TDP1): qHTS in cells in absence of CPT; Potency, µM (highest dose often 46.2 µM), inactives show top-dose activity change, negative = growth inhibition, actives largely listed as inhibitors; DT40 Tdp1-/- hTDP1 cells, no CPT, ATP luminescence, 48 h; 420,000 compounds, 15% hits; AID 686978, 2013; further: potency means the concentration at half of the fitted maximal effect; nearly all actives have a fitted effect of over 55% in size
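Compound effects on proliferation are scored in DT40 Tdp1-/-;hTDP1 cells in the absence of CPT. ATP levels (CellTiter-Glo luminescence) are recorded after a ≥48 hr, 37 °C incubation.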
* hit, by the source's call; [ ] = remark or other dose. Shown are actives, neighbours in structure and some others; about 18% of the full set was active somewhere. Unless noted, the call rests on the fitted dose curve; in most records, active means well fitted curve in the direction sought with a large enough effect; inconclusive means small, poorly fitted or top-dose-only effect, or another doubt; inactive means no such curve, though single readings can be large; an effect the other way counts as inactive or inconclusive. On the % scale 0 is the no-effect control and ±100 the full control effect.

What do the screens show for `CCOC(=O)c1ccc(NC(=O)NCCc2ccccc2OC)cc1`?
Six1-Eya2 inh: -2.6; TDP1 inh: -2.4%; TDP1 cell CPT: inconclusive; CtBP-E1A blk: 8.1; IL-1B inflam inh: -7.2; TDP1 cell noCPT: 14.6µM*

Results for CC(C)(CNC(=O)c1ccc(NS(=O)(=O)c2ccc(Br)cc2)cc1)N1CCOCC1 ?
Six1-Eya2 inh: -0.5; TDP1 inh: 5.1%[0.505 µM]; TDP1 cell CPT: -23.8%; CtBP-E1A blk: 12.5; IL-1B inflam inh: 14.8; TDP1 cell noCPT: -27.9%

What do the screens show for `CS(=O)(=O)N1Cc2cc(C(=O)NCC3CCCCC3)nc(-c3cccc(-c4cccnc4)c3)c2[C@H]1CCO`?
Six1-Eya2 inh: -5.6; TDP1 cell CPT: inconclusive; CtBP-E1A blk: 1.9; IL-1B inflam inh: inconclusive; TDP1 cell noCPT: inconclusive

What do the screens show for `O=C(NCc1ccccc1)C(c1ccc(-c2ccccc2)cc1)n1c(=O)c(-c2cc3ccccc3[nH]2)nc2ccccc21` (stereo not drawn)?
Six1-Eya2 inh: -2.6; TDP1 cell CPT: inconclusive; CtBP-E1A blk: 11.8; IL-1B inflam inh: 43.8; TDP1 cell noCPT: 14.6µM*

What do the screens show for `Cc1ccccc1-n1nc2c(c1NC(=O)c1c(-c3ccccc3Cl)noc1C)CSC2`?
Six1-Eya2 inh: -6.2; TDP1 inh: 5.9%; TDP1 cell CPT: -30.0%; CtBP-E1A blk: 4.9; IL-1B inflam inh: -6.2; TDP1 cell noCPT: 20.6µM*

Results for CC1C(=O)N(Cc2cn(Cc3ccco3)nn2)CCS(=O)(=O)N1Cc1ccc(-c2ccccc2C(F)(F)F)cc1 (stereo not drawn) ?
Six1-Eya2 inh: -8.9; TDP1 cell CPT: inconclusive; CtBP-E1A blk: -4.8; IL-1B inflam inh: -59.5*; TDP1 cell noCPT: inconclusive

Results for CCc1ccc(-n2c(N3CCN(c4ccc(F)cc4)CC3)nc3ccccc3c2=O)cc1 ?
TDP1 inh: 2.3%; TDP1 cell CPT: 23.1µM*; TDP1 cell noCPT: 11.6µM*

How did O=C1CSC(=S)N1N=Cc1cccc2ccccc12 do in these assays?
Six1-Eya2 inh: -24.3; TDP1 cell CPT: -26.8%; CtBP-E1A blk: 1.9; IL-1B inflam inh: 9.5; TDP1 cell noCPT: inconclusive

What do the screens show for `O=C(NCC(c1ccc2c(c1)OCO2)N1CCOCC1)c1ccccc1F` (stereo not drawn)?
TDP1 inh: 1.1%; TDP1 cell CPT: inconclusive; TDP1 cell noCPT: -29.2%

Results for Cc1ccc2cc3cc(C(=O)NCCCN4CCCC4)oc3nc2c1 ?
Six1-Eya2 inh: -3.2; TDP1 inh: 0.0%; TDP1 cell CPT: 1.7%; CtBP-E1A blk: -19.5; IL-1B inflam inh: -50.8*; TDP1 cell noCPT: 14.0%

How did COCCn1c(=O)[nH]c(=O)c2c1nc(-c1ccc(-c3ccc(Cl)cc3[N+](=O)[O-])o1)n2Cc1ccccc1 do in these assays?
Six1-Eya2 inh: -18.2; TDP1 inh: 7.7%; TDP1 cell CPT: 16.4µM*; CtBP-E1A blk: -5.7; IL-1B inflam inh: 38.7; TDP1 cell noCPT: 23.1µM*

Results for COc1ccc(-c2csc(NC(C)c3nc4cc(Cl)c(N5CCCCC5)cc4n3CCCO)n2)cc1 (stereo not drawn) ?
Six1-Eya2 inh: 5.4; TDP1 cell CPT: 25.9µM*; CtBP-E1A blk: 13.8; IL-1B inflam inh: inconclusive; TDP1 cell noCPT: inconclusive

How did O=C(/C=C/c1c(Cl)nc2ccccn12)N1CCCCC1 do in these assays?
Six1-Eya2 inh: -14.7; TDP1 inh: 3.8%; TDP1 cell CPT: -24.4%; CtBP-E1A blk: -25.0; IL-1B inflam inh: -7.1; TDP1 cell noCPT: inconclusive

What do the screens show for `Cc1ccc(/C=N/NC(=O)c2ccccc2OCc2ccc(F)cc2)o1`?
Six1-Eya2 inh: -7.5; TDP1 inh: 5.3%; TDP1 cell CPT: 5.8µM*; CtBP-E1A blk: -13.9; IL-1B inflam inh: 0.0; TDP1 cell noCPT: 2.91µM*

How did Cc1ccc(Cc2c(-c3ccc(Cl)cc3)nc3ccc(Cl)cn23)cc1 do in these assays?
Six1-Eya2 inh: -0.2; TDP1 cell CPT: inconclusive; CtBP-E1A blk: 0.0; IL-1B inflam inh: 6.2; TDP1 cell noCPT: 20.6µM*

How did CC(NC(=O)CC1CCCCC1)c1ccccc1 (stereo not drawn) do in these assays?
Six1-Eya2 inh: 11.7; TDP1 inh: 1.5%; TDP1 cell CPT: -9.1%; CtBP-E1A blk: 6.7; IL-1B inflam inh: 3.7; TDP1 cell noCPT: 1.0%
